From PubChem
HCMV inh = qHTS Assay for inhibitors of the human cytomegalovirus (HCMV). HFF cells, HCMV-luciferase reporter, 72 h; stronger effect = lower value. activity change, negative = inhibition, % at 57.5 µM. hit rate 4.5% among 410,000; in the data active means activity change below about -60%; inconclusive means no clear call, values can overlap the other calls; inactive means above about -39%
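HFF cells seeded 16 h at 37C, treated with compounds, infected with luciferase-reporter HCMV at MOI 1 PFU/cell; luciferase read at 72 h post infection, normalized to buffer-only and Salinomycin controls.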
MARV entry inh = qHTS for inhibitors of binding or entry into cells for Marburg Virus | Marburg virus pseudotyped entry inhibition, cell reporter | Potency, µM (top dose mostly 37.8 µM), hits mostly inhibitors | hit rate 1.8% among 300,000; calls by dose curve; tested in HEK293 cells
Vaccinia mCherry = qHTS for Stage-Specific Inhibitors of Vaccinia Orthopoxvirus: mCherry Reporter Primary qHTS; Vaccinia virus mCherry reporter infection, fluorescence; Potency, µM (series often up to 36.5 µM), hits mostly inhibitors; hit rate 0.63% among 310,000; calls by dose curve; tested in A549 cells; further: nearly all actives have a fitted effect of over 35% in size
Lassa entry inh = qHTS for Inhibitors of binding or entry into cells for Lassa Virus. Lassa virus pseudotype entry inhibition, cell reporter. hit rate 1.2% among 300,000. Potency, µM (doses to about 37.9 µM), hits mostly inhibitors; calls by dose curve; tested in HEK293 cells; further: nearly all actives have a fitted effect of over 50% in size
FMDV inh = High Throughput Screening for Foot and Mouth Disease Virus Antivirals | FMDV antiviral cell-based qHTS | hit rate 1.2% among 410,000 | Potency, µM (doses to about 57.9 µM), hits mostly inhibitors; calls by dose curve; tested in HEK293T cells; further: read-out not given here; nearly all actives have a fitted effect of over 45% in size
VACV Venus inh = qHTS for Stage-Specific Inhibitors of Vaccinia Orthopoxvirus: Venus Reporter Primary qHTS; Vaccinia virus Venus reporter expression, fluorescence; Potency, µM (top dose mostly 36.5 µM), most hits filed as inhibitors; hit rate 0.46% among 330,000; calls by dose curve; tested in A549 cells; further: nearly all actives have a fitted effect of over 30% in size
Numbers stand for hits; i = inactive; ? = inconclusive; nt = not tested or not shown; [ ] = another dose, or the depositor's remark. Rows were chosen to be rich in hits. Some 6.5% of all compounds tested hit in one or more screens of this group.

SMILES | HCMV inh | MARV entry inh | Vaccinia mCherry | Lassa entry inh | FMDV inh | VACV Venus inh
CN(C)CCCn1c(N)c(S(=O)(=O)c2ccccc2)c2nc3ccccc3nc21 | nt | i | i[7.34 µM] | i | i | i[7.34 µM]
C[C@@H]1O[C@@H](O[C@H]2C[C@@H](O)[C@]3(CO)[C@H]4[C@H](O)C[C@]5(C)[C@@H]([C@@H]6COC(=O)C6)CC[C@]5(O)[C@@H]4CC[C@]3(O)C2)[C@H](O)[C@H](O)[C@H]1O | nt | 0.316µM | nt | nt | nt | nt
COc1ccc(CN2CCNC(=O)C2CC(=O)N(C)Cc2nc(C)cs2)c(OC)c1 (stereo not drawn) | i | i | i | i | i | i
O=C(c1ccc(Cl)cc1)C1CCCN(Cc2cnn(-c3ccccc3)c2)C1 (stereo not drawn) | i | 5.6µM | i | i | i | i
CCCN1Cc2cccc(C(=O)Nc3ccccc3C(=O)OC)c2C1=O | i | i | i | i | i | i
O=C(NCc1cccnc1)c1ccc(-c2ccc(F)c(F)c2)c2ccoc12 | -85 | nt | ? | nt | ? | i
O=C(C1CCCN(S(=O)(=O)c2cccc3nsnc23)C1)N1CC=C(c2ccccc2)CC1 (stereo not drawn) | -61 | ? | ? | ? | 20µM | ?
C[C@@H]1O[C@@H](O[C@H]2C[C@@H](O)[C@]3(CO)[C@@H]4C(CC[C@]3(O)C2)[C@@]2(O)CC[C@H](C3COC(=O)C3)[C@@]2(C)C[C@H]4O)[C@H](O)[C@H](O)[C@H]1O (stereo partly drawn) | -99.2 | 0.82µM | ? | nt | ? | 1.78µM
CCn1c(=NC(=O)CS(=O)(=O)c2ccc(C)cc2)sc2cccc(OC)c21 | -62.4 | ? | i | ? | ? | i
CCC(=O)Nc1c(-c2ccccc2Cl)c(=O)c2ccccc2n1C | i | nt | nt | nt | i | nt
COc1ccc(CNC(=O)C(CCSC)NS(=O)(=O)c2ccc3c(c2)oc(=O)n3C)cc1 (stereo not drawn) | i | nt | i | i | i | i
CCN(Cc1ccccc1)C(=O)Nc1ccc2c(c1)N(C)C(=O)c1ccccc1S2 | i | ? | i | ? | i | i
CCCCc1cc(=O)oc2c(CN(C)C)c(O)ccc12 | i | i | i | i | i | i
COc1ccc(CCNC(=O)COc2coc(CN3c4ccccc4CC3C)cc2=O)cc1OC (stereo not drawn) | ? | ? | i | ? | 22µM | i
Cc1ccc(-n2c(-c3ccccc3)cc(/C=N/NC(=O)CC#N)c2-c2ccccc2)cc1 | i | nt | nt | nt | nt | nt
CCCCCN1C(=O)c2ccccc2[C@@]2(C(=O)OCC)Cc3cc(Cl)ccc3[C@@H]12 | ? | nt | ? | nt | ? | i
CCOc1ccc2nc(NC(=O)c3ccccn3)sc2c1 | -100 | ? | 7.9µM | ? | i | ?
COC(=O)c1ccc(COc2ccccc2/C=C(\C#N)C(=O)Nc2c(C)cccc2C)cc1 | i | 11.2µM | i | ? | 11.2µM | i
COc1cc2c(NC3CCN(C)CC3)nc(N3CCCN(C)CC3)nc2cc1OCCOCCN1CCCC1 | nt | nt | i | nt | nt | i
Cc1ccc(OCc2cc(=O)n3cc(C)sc3n2)c(C)c1 | -101 | i | i | i | i | i
COc1ccc(NS(=O)(=O)c2cc(NC(=O)c3ccc(C)o3)ccc2N2CCCCC2)cc1 | -90 | ? | i | ? | i | i
COc1cc2nc(N3CCOCC3)nc(NC3CCN(Cc4ccccc4)CC3)c2cc1OC | nt | nt | i | nt | nt | i
Fc1ccc2[nH]c3c(NCc4ccccc4)ncnc3c2c1 | -85 | ? | ? | i | ? | ?
O=C(CN(C(=O)c1csnn1)c1cccc(C(F)(F)F)c1)NCCc1ccccc1 | i | i | i | i | i | i
COc1ccccc1NC(=O)CCc1nnc2ccc(N3CCN(C)CC3)nn12 | i | nt | nt | nt | i | nt
SMILES | HCMV inh | MARV entry inh | Vaccinia mCherry | Lassa entry inh | FMDV inh | VACV Venus inh
O=[N+]([O-])c1cc(S(=O)(=O)C(F)(F)F)ccc1Sc1nc2ccccc2s1 | i | ? | nt | ? | ? | i
COc1ccc2[nH]c(=O)c(CN(CCN3CCCC3)C(=O)Nc3ccccc3Cl)cc2c1 | -88 | i | nt | i | i | i
CC1=Nc2cc(C(=O)NC3CCCCC3)ccc2Sc2ccc(Cl)cc21 | -87 | nt | i[7.34 µM] | 4µM | i | i[7.34 µM]
CCc1nc2cc(C(=O)N(C)C3CCOC3)cc(NC(=O)c3ccccc3OC)c2n1C (stereo not drawn) | nt | nt | i | nt | i | i
Cc1nn(C)cc1CN1CCCC(C(=O)c2ccc(-c3ccccc3)cc2)C1 (stereo not drawn) | -66 | ? | i | ? | ? | i
CCCOc1cccc(C2c3c(-c4ccccc4O)n[nH]c3C(=O)N2Cc2ccco2)c1 (stereo not drawn) | -72 | ? | i[7.34 µM] | ? | i | i[7.34 µM]
O=C(CCl)Nc1cccc2ncccc12 | -99 | ? | 3.5µM | ? | i | ?
CC(C)COc1ccc(CNC(=S)NCc2ccccc2)cc1 | -81.9 | ? | i | i | nt | i
CCOC(=O)c1c(C)[nH]c(C)c1S(=O)(=O)N1CCN(c2cccc(C(F)(F)F)c2)CC1 | -101 | nt | i | i | i | i
CCc1ccc(NC(=O)CSc2nc3ccccc3c(=O)n2CCNC(C)=O)cc1 | i | nt | i | i | i | i
Cc1cn2c(=O)cc(COc3cccc(NC(=O)c4ccccc4C)c3)nc2s1 | -69 | i | i | i | i | i
NC(Cc1ccc(F)cc1)c1csc(Nc2nccc(C(F)(F)F)n2)n1 (stereo not drawn) | i | nt | i | nt | i | i
Cc1ccc(CNC(=O)c2ccc(CSCc3ccc(Cl)cc3)o2)cc1 | i | nt | i | i | i | i
CCCN(C(=O)CCl)C1=CCCCC1 | -100 | i | i | ? | ? | i
CC(C)(C)c1cc(C(=O)CCN2CCOCC2)cc(C(C)(C)C)c1O | -77 | i | 11µM | i | i | ?
CCCCCCCCCCCCCCCCCCNc1ccn(C2OC(COP(=O)(O)OCC3OC(n4cc(F)c(=O)[nH]c4=O)CC3O)C(O)C2O)c(=O)n1 (stereo not drawn) | -88 | ? | 0.32µM | ? | i | ?
CCN(C[C@H]1N[C@@](CC)(C(=O)OC)[C@H]2C(=O)N(Cc3ccccc3)C(=O)[C@@H]12)S(=O)(=O)c1ccc(OC(F)(F)F)cc1 | i | nt | ? | nt | i | i
CC1(C)Cc2c(c(-c3ccco3)nc3sc4c(NCCO)ncnc4c23)CO1 | -75 | nt | nt | nt | i | nt
CCN(c1ccccc1)S(=O)(=O)c1ccc(C(=O)Nc2cccc(NC(C)=O)c2)cc1 | i | nt | nt | nt | ? | nt
CCOC(=O)CNC(=O)CSc1ncnc2c1cnn2-c1ccc(C)cc1 | i | ? | i | ? | i | i
Cc1cccc(NC(=O)Cc2coc3ccc4ccccc4c23)n1 | -70 | 6.5µM | i | ? | i | i
Nc1nsc2ccccc12 | -72 | ? | ? | ? | nt | ?
N#C/C(=N\Nc1ccc(Cl)c(Cl)c1)C(=O)C1CC1 | -99.7 | ? | i | ? | i | ?
CNc1ccc(Br)cc(C(=O)/C=C/c2cccc(Cl)c2Cl)c1=O | i | nt | nt | nt | 20µM | nt
Cc1cc(C)n(Cc2ccc(NC(=O)c3nn(C)cc3[N+](=O)[O-])cc2)n1 | -101 | i | ? | i | i | i
NC(=O)C1CCN(C(=O)c2cc(-c3ccc(Cl)cc3)nc3ccccc23)CC1 | i | i | i | i | i | i
O=C1CN(C(=O)COc2ccc(Cl)cc2Cl)C(c2ccc(F)cc2)c2cc(F)ccc2N1 (stereo not drawn) | i | ? | i | ? | i | i
